TDP1 inh – TDP1 (human) enzyme inhibition | AID 485290 | actives 0.28% (n = 350,000) | recombinant TDP1, AlphaScreen DNA substrate cleavage | Potency, µM (highest dose often 130 µM), inactives show top-dose activity change, negative = inhibition, hits mostly inhibitors | Q9NUW8; further: potency means the concentration at half of the fitted maximal effect; on the % scale 0 is the no-effect control and ±100 the full control effect; nearly all actives have a fitted effect of over 40% in size
Target sequence (Q9NUW8 whole entry, looked up): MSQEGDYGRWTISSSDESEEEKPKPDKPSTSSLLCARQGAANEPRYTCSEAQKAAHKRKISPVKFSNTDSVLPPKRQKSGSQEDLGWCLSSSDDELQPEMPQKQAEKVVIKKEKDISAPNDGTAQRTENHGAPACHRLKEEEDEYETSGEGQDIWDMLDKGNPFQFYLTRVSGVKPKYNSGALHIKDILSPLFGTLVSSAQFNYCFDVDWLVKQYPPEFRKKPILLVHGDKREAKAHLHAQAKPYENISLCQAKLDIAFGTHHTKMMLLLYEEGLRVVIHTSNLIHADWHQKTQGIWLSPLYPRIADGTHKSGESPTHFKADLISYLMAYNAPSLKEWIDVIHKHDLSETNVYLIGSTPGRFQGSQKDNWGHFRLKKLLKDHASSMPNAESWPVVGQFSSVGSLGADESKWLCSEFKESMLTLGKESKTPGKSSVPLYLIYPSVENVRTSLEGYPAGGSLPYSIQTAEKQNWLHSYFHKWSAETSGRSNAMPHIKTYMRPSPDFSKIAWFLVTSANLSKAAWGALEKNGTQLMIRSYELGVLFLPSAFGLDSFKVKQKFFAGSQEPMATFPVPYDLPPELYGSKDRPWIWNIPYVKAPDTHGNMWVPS
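Recombinant E. coli-expressed Tdp1 (1 nM) preincubated with compound 15 min at RT, then 5'-biotin/3'-phosphotyrosine-FITC DNA substrate (15 nM) added for 5 min. AlphaScreen beads (10 ug/ml) added, 10 min RT; tyrosine-FITC cleavage read as signal loss.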
TGFb inhibitor – blocks TGF-b signaling; AID 588855; Potency, µM (doses to about 46.1 µM), without a hit: at the highest dose activity, negative = inhibition, most hits filed as inhibitors; actives 1.2% (n = 410,000); HepG2 CAGA-GFP TGF-b/SMAD3 reporter, GFP fluorescence, 18 h; TGF-beta stimulated, 500 pg/mL final; further: potency means the concentration at half of the fitted maximal effect; on the % scale 0 is the no-effect control and ±100 the full control effect; nearly all actives have a fitted effect of over 65% in size
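Using HEPG2 CAGA-GFP reporter cells at 1000 cells/well, we pinned test compounds, stimulated with recombinant TGF-beta (500 pg/mL final) and measured total well GFP after 18 h.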
TDP1 cell CPT – DT40-hTDP1 cell growth loss with CPT; chicken DT40 Tdp1-/-;hTDP1 cells + 20 nM CPT, ATP luminescence, 48 h; Potency, µM (highest dose often 46.2 µM), for the others: top-dose activity change, negative = growth inhibition, most hits filed as inhibitors; actives 12% (n = 420,000); further: potency means the concentration at half of the fitted maximal effect; on the % scale 0 is the no-effect control and ±100 the full control effect; nearly all actives have a fitted effect of over 55% in size
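Chicken DT40 Tdp1-/- cells complemented with human TDP1, 400 cells/well, exposed to compounds plus 20 nM camptothecin for at least 48 h at 37 C; viability read as ATP content by CellTiter-Glo luminescence.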
IL-1B inflam inh – blocks inflammasome-driven IL-1 beta release | THP-1 LPS/ATP IL-1B secretion, AlphaLISA, 16 h; stronger effect = lower value | activity change, % at 57.5 µM | actives 4.7% (n = 360,000) | AID 743279; in the data active means activity change below about -50%; inconclusive means mostly about -30% to -49%; further: on the % scale 0 is the no-effect control and ±100 the full control effect
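Secreted IL-1B measured by AlphaLISA bead assay after 16 h compound exposure of THP-1 cells; compounds (final up to 57.5 uM) added 1 h before LPS (250 ng/mL) and ATP (1.25 mM) stimulation; lower signal means less secretion.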
HepG2 viability – HepG2 cytotoxicity, counter-screen for TGF-b inhibitors | Potency, µM (doses to about 46.1 µM), for the others: top-dose activity change, negative = cytotoxicity, hits mostly cytotoxic | HepG2 CAGA-GFP viability, ATP luminescence, 18 h | actives 0.76% (n = 410,000); further: potency means the concentration at half of the fitted maximal effect
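HepG2 CAGA-GFP cells (1000/well, DMEM with 1% FBS) received compound, then TGF-beta at 500 pg/mL final, and were incubated 18 hours at 37 degrees C. Viability was read by CellTiter-Glo luminescence. Media-only wells were set as complete cell-killing and DMSO as no toxicity.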
TDP1 cell noCPT – qHTS for Inhibitors of human tyrosyl-DNA phosphodiesterase 1 (TDP1): qHTS in cells in absence of CPT; DT40 Tdp1-/- hTDP1 cells, no CPT, ATP luminescence, 48 h; actives 15% (n = 420,000); Potency, µM (titrated, usually from 46.2 µM), without a hit: at the highest dose activity change, negative = growth inhibition, hits mostly inhibitors; further: potency means the concentration at half of the fitted maximal effect; on the % scale 0 is the no-effect control and ±100 the full control effect; nearly all actives have a fitted effect of over 55% in size
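No-CPT arm: Tdp1-/-;hTDP1 DT40 cells (400/well) plus compounds, incubated ≥48 hr at 37 °C. Readout CellTiter-Glo luminescence.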
An asterisk follows results filed as active; ? = inconclusive; / = no result given; [ ] = remark or other dose. Only some compounds are listed: those with a hit (about 19% of all), similar ones and a draw of the others. Unless noted, the call rests on the fitted dose curve; in most records, active means well fitted curve in the direction sought with a large enough effect; inconclusive means small, poorly fitted or top-dose-only effect, or another doubt; inactive means no such curve, though single readings can be large; an effect the other way counts as inactive or inconclusive.

SMILES	TDP1 inh	TGFb inhibitor	TDP1 cell CPT	IL-1B inflam inh	HepG2 viability	TDP1 cell noCPT
Cc1cc(NC(=O)/C(C#N)=C/c2ccc(-c3ccc(SC(F)F)cc3)o2)n(-c2ccccc2)n1	3%	6%	?	-6	3%	18µM*
COc1ccc(C2NC(=O)NC(C)=C2C(=O)Nc2cc(C)cc(C)c2)c(OC)c1 (centres undefined)	/	-8%	-19%	/	-13%	-1%
CC(=O)N1c2ccc(S(=O)(=O)N3CCC(C(=O)N4CCCC(C)C4)CC3)cc2CC1C (centres undefined)	2%	-1%	21µM*	1	-12%	?
Cc1ccc2c(c1)c1c3n2CCN(CC(N)=O)C3CCC1 (centres undefined)	/	-19%	?	-2	-11%	?
Cc1ccc(S(=O)(=O)N(CC(=O)Nc2ccccc2)C(=O)N2CCN(C)CC2)cc1	2%	-2%	15%	-8	-7%	1%
CCSc1nnc(NC(=O)CCNS(=O)(=O)c2ccccc2F)s1	1%	4%	-8%	58	-7%	-13%
CCC1CCCCN1C(=O)c1sc2nc(C)nc(N(CC)CC)c2c1C (centres undefined)	-1%	-25%	?	18	-5%	16µM*
COc1ccc(NC(=O)c2oc3ccccc3c2NC(=O)c2cc(=O)c3c(C)cc(C)cc3o2)cc1	2%	-2%	?	/	3%	2.9µM*
Cn1c2c(c(=O)n(C)c1=O)C(NS(=O)(=O)c1ccccc1)(C(F)(F)F)C(=O)N2 (centres undefined)	2%	16%	-10%	37	-10%	1%
N#Cc1ccc2ccn(CC(=O)NCc3ccccc3)c2c1	-2%	11%	?	0	-15%	18µM*
O=S(=O)(c1ccc(Cl)cc1)N1c2ccccc2Oc2nc3ccccc3nc21	2%	8%	23µM*	5	-2%	16µM*
CC1(c2ccccc2)NC(=O)N(CC(=O)Nc2nc(-c3ccccn3)cs2)C1=O (centres undefined)	/	?	23µM*	-3	-6%	15µM*
COc1ccc(C(=O)C[n+]2ccccc2Cl)cc1	/	?	?	/	-54%	?
CCN(CC)c1ccc(-c2nnc(SCC(=O)NCc3ccco3)n2CC)cc1	/	-23%	?	/	-38%	?
CCSc1nnc2ccc(-c3ccc(OC)c(OC)c3)nn12	0%	12%	?	-68*	-15%	23µM*
Cc1cccc(N(C)S(=O)(=O)c2nnc(NC(=O)C(C)(C)C)s2)c1	-1%	-44%	?	/	-13%	?
COCc1nnc(NC(=O)c2ccc(S(=O)(=O)N(C)Cc3ccccc3)cc2)o1	-3%	-26%	?	75	-26%	?
Cc1ccccc1NC(=O)CSC1=Nc2ccccc2C2=NC(CCC(=O)NCc3ccccc3)C(=O)N12 (centres undefined)	0%	-13%	-26%	/	-36%	?
c1ccc(-n2ncc3c(NCCCN4CCOCC4)ncnc32)cc1	2%	1%	-9%	0	-16%	7%
O=C(COc1ccc(C(=O)c2ccc(F)cc2)cc1)Nc1cccc(S(=O)(=O)N2CCOCC2)c1	1%	?	23µM*	?	5%	12µM*
CC(C)C[C@@H](CC(=O)N[C@@H](CCC(=O)O)CC(=O)O)NC(=O)[C@@H]1CNCC[C@H]1NC(=O)C[C@H](CCCN)NC(=O)C[C@H](CO)NC(=O)[C@@H]1CNCC[C@H]1N	4%	/	/	/	/	/
CCCCC(=O)NNC(=S)NC(=O)c1ccc([N+](=O)[O-])cc1	4%	10%	?	30	-6%	29µM*
O=C(NC1CCN(C(=O)Nc2cccc(Cl)c2)CC1)c1ccccc1	15%	35%	-20%	-9	-7%	?
COc1cccc(NC(=O)CN(C)C(C)C(=O)N2CCCC2)c1 (centres undefined)	1%	0%	-3%	-1	1%	-1%

Source: PubChem
